These results are taken from PubChem BioAssay (Tox21).

Inconclusive results are not listed. Calls of active or inactive are those of the source. Unless noted, calls come from the whole dose curve; as a rule, active = well fitted curve in the direction sought with a large enough effect in the repeat runs; inconclusive = weak or mixed curves; inactive = no such curve, though single readings can be large; an effect the other way counts as inactive or inconclusive.

Experiment [1] is described as follows: qHTS assay for small molecules that induce genotoxicity in human embryonic kidney cells expressing luciferase-tagged ATAD5 (AID 651632). Note: nearly all actives have a fitted effect of over 15% in size. Summed up:
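Cells were seeded at 2,000 per well, dosed with compound, and incubated 16 hr at 37C in 5% CO2. Luciferase activity was then quantified after a 30 min room-temperature incubation with Amplite.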
In general terms: Quantitative high-throughput screening tests each substance at several concentrations.

A short description of experiment [2]: qHTS assay for small molecule agonists of the p53 signaling pathway - cell viability (AID 651633; calls by dose curve; note: nearly all actives have a fitted effect of over 30% in size; note: potency is the fitted concentration of half-maximal effect). Summed up:
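p53RE-bla cells, seeded at 4,000 per well and rested 5 h at 37 C/5% CO2, received compounds in DMSO for 16 h at 37 C. CellTiter-Glo was then added, and luminescence was read after 30 min at room temperature to gauge cytotoxicity.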

Experiment [3] in a line: qHTS assay for small molecules that induce genotoxicity in human embryonic kidney cells expressing luciferase-tagged ATAD5 - cell viability (AID 651634; calls by dose curve; note: nearly all actives have a fitted effect of over 25% in size; note: potency is the fitted concentration of half-maximal effect). A digest of the protocol: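 Cells (HEK293T, luciferase-tagged ATAD5) are seeded at 2,000 per well, dosed with compound or DMSO vehicle, and incubated 15.5 hr at 37C and 5% CO2. CellTiter-Fluor is added for 30 min before fluorescence is measured.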

The nature of experiment [4]: qHTS assay for small molecule disruptors of the mitochondrial membrane potential - cell viability (AID 720634; calls by dose curve;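 note: human HepG2 liver cancer cells; series mostly up to about 83 µM; nearly all actives have a fitted effect of over 20% in size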). Summed up: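 Cytotoxicity was measured by ATP quantitation in HepG2 wells that had first been treated with compound for 1 hr and stained with m-MPI dye; CellTiter-Glo incubation was 30 min at room temperature.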
A short description of experiment [5]: qHTS assay to test for compound auto fluorescence at 590 nm (red) in HepG2 cells (AID 720674). Summed up:
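Compound auto-fluorescence is scored relative to Rose Bengal sodium, measured at 540/590 nm in live HepG2 cultures after 1 hr compound contact (37 C, 5% CO2).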

The nature of experiment [6]: qHTS assay to test for compound auto fluorescence at 535 nm (green) in HepG2 cells (AID 720675).
A short description of experiment [7]: qHTS assay to test for compound auto fluorescence at 460 nm (blue) in HEK293 cells (AID 720678). A digest of the protocol:
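HEK293 cells (2,000 per well, medium with 10% dialyzed FBS) attached for 4-5 hr at 37C, then received compound and stood overnight at 37C, 5% CO2. Blue fluorescence was read at Ex/Em 405/460 nm and expressed relative to triamterene.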

Experiment [8] is described as follows: qHTS assay to test for compound auto fluorescence at 590 nm (red) in HEK293 cells (AID 720679). A digest of the protocol: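 HEK293 cells (2,000/well, medium with 10% dialyzed FBS) attached for 4-5 hr at 37C, received 23 nL compound and were incubated overnight at 37C, 5% CO2. Red fluorescence was then read at 540/590nm Ex/Em, referenced to Rose Bengal sodium.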

Experiment [9] is described as follows: qHTS assay for small molecule disruptors of the mitochondrial membrane potential (AID 720635). Note: potency is the fitted concentration of half-maximal effect. Summed up: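 HepG2 cells (2,000/well) attached overnight at 37C, then took compound for 1 hr at 37C, 5% CO2. Mito-MPS dye was added for 30 min; fluorescence was read at 490/535 nm (monomers) and 540/590 nm (aggregates).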

On to `CC(=O)N[C@@H](C=O)[C@@H](O)[C@H](O)[C@H](O)CO`, for which the Potency entry in experiment [1], in experiment [2], in experiment [3], in experiment [4], in experiment [5] and in experiment [6] was “inactive” each time. For the same compound, the Potency entry in [7] and in experiment [8] was “inactive” in each case.

Turning to `O=C(NNCS(=O)(=O)O)c1ccncc1`, the Potency entry in experiment [1], in [2], in experiment [3], in [4], in experiment [5] and in experiment [6] was “inactive” in each case. Also, the Potency result in [7] and in experiment [8] was “inactive” each time.

For the compound `CC(=O)Oc1cccc(C(=O)O)c1OC(C)=O`, the Potency entry in [1], in experiment [2], in [3], in experiment [4], in [5] and in experiment [6] was “inactive” in each case. The Potency result in [7] and in experiment [8] was “inactive” throughout.

`C[C@H]1[C@@H](OC(=O)CCC(=O)O)O[C@@H]2OC3(C)CC[C@H]4[C@H](C)CC[C@@H]1[C@@]24OO3`: the Potency result in [1], in [2], in experiment [4], in experiment [5], in [6] and in [7] was “inactive” throughout. Moreover, the Potency entry in experiment [8] is “inactive”. For the same compound, the Potency in experiment [3] is 2.37 µM (active).

For `CC(C)=CCC/C(C)=C/C=C/C(C)=C/C=C/C(C)=C/C=C/C=C(C)/C=C/C=C(C)/C=C/C=C(\C)CCC=C(C)C`, the Potency entry in [1], in experiment [2], in [3], in experiment [4], in experiment [5] and in experiment [6] was “inactive” in each case. Moreover, the Potency entry in [7] and in [8] was “inactive” each time.

`CN=C1C=CC(=C(c2ccc(N(C)C)cc2)c2ccc(N(C)C)cc2)C=C1`: the Potency entry in experiment [1], in [5], in experiment [6], in experiment [7] and in [8] was “inactive” each time. Moreover, the Potency in experiment [2] is 18.8 µM (active); in [3] it was 4.73 µM (active); in experiment [9], 0.0441 µM (active).

Regarding `CCN(CC)CCC(=O)N1c2ccccc2Sc2ccc(Cl)cc21`, the Potency entry in experiment [1], in experiment [2], in experiment [3], in experiment [4], in [5] and in experiment [6] was “inactive” each time. Also, the Potency entry in experiment [7] and in experiment [8] was “inactive” in each case.

Regarding `Cc1cc(C)c(NC(=O)C[C@H](CC(=O)O)c2cccc3ccccc23)c(C(=O)N2CCC3(CCCC3)CC2)c1`, the Potency result in experiment [1], in experiment [2], in experiment [3], in [4], in experiment [5] and in experiment [6] was “inactive” in each case. The Potency result in experiment [7] and in experiment [8] was “inactive” each time.

Take `S=C1SCN(Cc2ccccc2)CN1Cc1ccccc1`: the Potency entry in experiment [1], in experiment [2], in [3], in experiment [4], in [5] and in experiment [6] was “inactive” each time. Besides, the Potency result in [7] and in [8] was “inactive” each time.

As for `CCOC(=O)[C@H](CCc1ccccc1)N[C@H]1CCCN2CCC[C@@H](C(=O)O)N2C1=O`, the Potency result in experiment [1], in experiment [2], in experiment [3], in experiment [9], in experiment [5] and in [6] was “inactive” each time. Besides, the Potency entry in experiment [7] is “inactive”.

In the case of `O=C(Nc1ccc(/C=C/c2ccc(NC(=O)c3cc(S(=O)(=O)O)c4cccnc4c3O)cc2S(=O)(=O)O)c(S(=O)(=O)O)c1)c1cc(S(=O)(=O)O)c2cccnc2c1O`, the Potency result in [1], in experiment [2], in experiment [3], in experiment [4], in [5] and in [6] was “inactive” each time. In addition, the Potency entry in experiment [7] and in experiment [8] was “inactive” in each case.

With `O=C(O)CC/C=C\CC[C@@H]1[C@@H](N2CCCCC2)[C@@H](O)C[C@@H]1OCc1ccc(-c2ccccc2)cc1`, the Potency result in [1], in [2], in experiment [3], in [4], in experiment [5] and in experiment [6] was “inactive” in each case. Besides, the Potency result in experiment [7] and in experiment [8] was “inactive” throughout.

As to `CC[N+](C)(C)Cc1ccccc1Br`, the Potency result in experiment [1], in experiment [2], in experiment [3], in experiment [4], in experiment [5] and in [6] was “inactive” each time. Moreover, the Potency result in experiment [7] and in experiment [8] was “inactive” each time.

Consider `CCCCCCCCCCCCCCCCCC(=O)OCC(C)O` (stereo not drawn), for which the Potency result in experiment [1], in experiment [2], in experiment [4], in [5], in experiment [6] and in experiment [7] was “inactive” in each case. The Potency result in [8] is “inactive”. For the same compound, in experiment [3], the Potency is 23.7 µM (active).

As to `O=C(NNCNNC(=O)c1ccncc1)c1ccncc1`, the Potency entry in experiment [1], in experiment [2], in experiment [3], in experiment [4], in experiment [5] and in [6] was “inactive” throughout. The Potency result in [7] and in [8] was “inactive” in each case.

As for `CC(=O)N=c1sc(S(N)(=O)=O)nn1C`, the Potency entry in [1], in experiment [2], in experiment [3], in [4], in [5] and in [6] was “inactive” each time. Besides, the Potency result in [7] and in experiment [8] was “inactive” throughout.

On to `CN(C)CC/C=C1/c2ccccc2CSc2ccccc21`, for which the Potency result in experiment [1], in experiment [2], in [3], in experiment [4], in [5] and in [6] was “inactive” each time. Also, the Potency result in [7] and in experiment [8] was “inactive” each time.

Consider `CC[C@@H]1/C=C(\C)C[C@H](C)C[C@H](OC)[C@H]2O[C@@](O)(C(=O)C(=O)N3CCCC[C@H]3C(=O)O[C@H](/C(C)=C/[C@@H]3CC[C@@H](Cl)[C@H](OC)C3)[C@H](C)[C@@H](O)CC1=O)[C@H](C)C[C@@H]2OC`, for which the Potency entry in experiment [1], in experiment [2], in experiment [3], in experiment [4], in experiment [5] and in experiment [6] was “inactive” each time. Further, the Potency entry in experiment [7] and in experiment [8] was “inactive” throughout.
